Assays:
Test in all cases: DAPPL (digital affinity profiling via proximity ligation, sequencing); 10 mM Tris-HCl pH 7.5, 50 mM NaCl, 1 mM DTT, 4% glycerol, room temperature, 30 min; GST-TFs on glutathione beads, 16-mer random dsDNA library, 0.1% formaldehyde crosslink after washing; high values mean tight binding
FLI1 = target: T1, FLI1 (Homo sapiens, UniProt Q01543 1-452); conditions: protein: recombinant; tags: N-terminal GST; dsDNA, one strand shown
T1 sequence: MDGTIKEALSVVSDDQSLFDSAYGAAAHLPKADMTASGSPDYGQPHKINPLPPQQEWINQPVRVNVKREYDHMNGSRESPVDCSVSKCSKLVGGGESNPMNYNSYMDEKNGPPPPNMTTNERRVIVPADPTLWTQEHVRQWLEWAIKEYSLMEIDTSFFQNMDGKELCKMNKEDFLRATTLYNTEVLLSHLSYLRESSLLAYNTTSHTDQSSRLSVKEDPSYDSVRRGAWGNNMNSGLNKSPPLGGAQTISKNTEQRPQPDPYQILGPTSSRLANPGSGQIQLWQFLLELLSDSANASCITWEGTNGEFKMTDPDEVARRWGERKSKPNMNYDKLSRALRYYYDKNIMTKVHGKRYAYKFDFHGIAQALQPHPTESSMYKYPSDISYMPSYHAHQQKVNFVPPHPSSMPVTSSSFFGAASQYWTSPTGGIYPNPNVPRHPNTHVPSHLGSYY
Procedure, shortened: (§1)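 Pools were built from human transcription factors expressed in yeast as GST fusions, captured on glutathione beads and DNA-barcoded, along with a tag-only sample. Incubation with 200 nmole of a 16-mer random double-stranded DNA library lasted 30 min at room temperature in Tris/NaCl/DTT/glycerol buffer, and was followed by washing, 0.1% formaldehyde crosslinking, proximity ligation, PCR amplification and Illumina NextSeq500 sequencing. Binding signal is the quotient of each hexamer's read frequency for a factor and its frequency for the tag-only sample.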

ELK1 = target: T2, ELK1 (Homo sapiens, UniProt P19419 1-428); conditions: protein: recombinant; tags: N-terminal GST; dsDNA, one strand shown
T2 sequence: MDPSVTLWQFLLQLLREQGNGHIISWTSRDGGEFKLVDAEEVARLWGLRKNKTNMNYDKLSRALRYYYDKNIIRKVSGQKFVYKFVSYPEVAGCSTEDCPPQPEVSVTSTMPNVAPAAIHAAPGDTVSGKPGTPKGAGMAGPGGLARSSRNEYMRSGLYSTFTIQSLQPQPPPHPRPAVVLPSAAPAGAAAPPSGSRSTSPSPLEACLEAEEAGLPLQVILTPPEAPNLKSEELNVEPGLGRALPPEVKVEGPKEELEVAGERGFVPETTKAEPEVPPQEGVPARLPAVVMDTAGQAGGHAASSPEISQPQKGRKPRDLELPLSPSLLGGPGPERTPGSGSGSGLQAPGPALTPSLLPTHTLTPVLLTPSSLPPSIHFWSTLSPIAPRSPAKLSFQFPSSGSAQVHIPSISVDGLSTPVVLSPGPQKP
Procedure, shortened: as §1

GABPA = target: T3, GABPA (Homo sapiens, UniProt Q06546 1-454); conditions: protein: recombinant; tags: N-terminal GST; dsDNA, one strand shown
T3 sequence: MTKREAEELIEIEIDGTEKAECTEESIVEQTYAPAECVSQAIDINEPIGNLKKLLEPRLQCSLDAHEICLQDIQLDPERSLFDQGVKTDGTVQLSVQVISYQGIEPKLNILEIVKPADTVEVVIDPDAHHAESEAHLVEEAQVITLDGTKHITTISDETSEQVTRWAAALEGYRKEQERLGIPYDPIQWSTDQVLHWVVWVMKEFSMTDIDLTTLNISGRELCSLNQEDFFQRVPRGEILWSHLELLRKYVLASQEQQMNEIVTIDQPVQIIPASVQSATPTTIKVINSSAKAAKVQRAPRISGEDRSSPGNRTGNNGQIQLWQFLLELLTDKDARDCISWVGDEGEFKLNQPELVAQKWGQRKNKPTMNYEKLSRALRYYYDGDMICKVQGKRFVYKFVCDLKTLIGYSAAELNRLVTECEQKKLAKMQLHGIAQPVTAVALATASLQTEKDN
Procedure, shortened: as §1

ERG = target: T4, ERG (Homo sapiens, UniProt P11308 1-479); conditions: protein: recombinant; tags: N-terminal GST; dsDNA, one strand shown
T4 sequence: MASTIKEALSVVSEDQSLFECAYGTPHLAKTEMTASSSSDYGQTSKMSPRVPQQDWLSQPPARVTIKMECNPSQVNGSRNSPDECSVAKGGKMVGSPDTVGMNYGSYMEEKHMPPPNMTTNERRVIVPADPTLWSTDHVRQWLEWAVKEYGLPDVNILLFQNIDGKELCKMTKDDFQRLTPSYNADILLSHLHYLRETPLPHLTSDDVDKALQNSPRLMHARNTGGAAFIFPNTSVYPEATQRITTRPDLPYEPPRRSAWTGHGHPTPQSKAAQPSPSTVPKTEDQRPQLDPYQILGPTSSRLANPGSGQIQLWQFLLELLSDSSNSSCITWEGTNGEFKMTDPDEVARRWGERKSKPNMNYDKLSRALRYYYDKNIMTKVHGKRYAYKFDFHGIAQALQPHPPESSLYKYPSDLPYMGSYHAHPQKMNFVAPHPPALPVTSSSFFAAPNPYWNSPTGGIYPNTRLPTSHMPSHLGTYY
Procedure, shortened: as §1

ELF1 = ELF1 (Homo sapiens, UniProt P32519 1-619); conditions: protein: recombinant; tags: N-terminal GST; dsDNA, one strand shown
Chain of ELF1 (P32519 whole entry): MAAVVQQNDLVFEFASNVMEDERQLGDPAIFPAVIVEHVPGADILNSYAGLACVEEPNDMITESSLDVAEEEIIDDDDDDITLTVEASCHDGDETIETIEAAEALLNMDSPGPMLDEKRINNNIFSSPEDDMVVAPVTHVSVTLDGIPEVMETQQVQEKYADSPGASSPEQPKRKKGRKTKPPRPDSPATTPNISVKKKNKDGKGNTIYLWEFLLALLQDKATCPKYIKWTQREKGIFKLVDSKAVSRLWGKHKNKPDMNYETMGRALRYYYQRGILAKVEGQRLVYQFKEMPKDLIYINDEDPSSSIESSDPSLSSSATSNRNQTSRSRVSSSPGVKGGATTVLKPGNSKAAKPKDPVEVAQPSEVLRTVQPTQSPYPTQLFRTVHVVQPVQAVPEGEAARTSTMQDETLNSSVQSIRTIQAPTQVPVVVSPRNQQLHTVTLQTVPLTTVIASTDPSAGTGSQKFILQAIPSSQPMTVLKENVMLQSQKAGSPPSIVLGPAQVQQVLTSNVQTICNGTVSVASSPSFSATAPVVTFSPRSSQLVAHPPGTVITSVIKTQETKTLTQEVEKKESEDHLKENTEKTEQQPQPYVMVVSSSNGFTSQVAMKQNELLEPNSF
Procedure, shortened: as §1

EHF = target: T5, EHF (Homo sapiens, UniProt Q9NZC4 1-300); conditions: protein: recombinant; tags: N-terminal GST; dsDNA, one strand shown
T5 sequence: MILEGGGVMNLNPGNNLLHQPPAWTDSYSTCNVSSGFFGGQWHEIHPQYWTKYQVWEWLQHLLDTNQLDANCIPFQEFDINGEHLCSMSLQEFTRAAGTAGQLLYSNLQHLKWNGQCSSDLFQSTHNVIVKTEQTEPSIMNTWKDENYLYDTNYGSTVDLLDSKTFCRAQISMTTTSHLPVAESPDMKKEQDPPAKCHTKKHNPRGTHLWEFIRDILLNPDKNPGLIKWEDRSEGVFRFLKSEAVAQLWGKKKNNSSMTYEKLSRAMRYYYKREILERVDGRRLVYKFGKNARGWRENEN
Procedure, shortened: as §1

SPI1 = SPI1 (Homo sapiens, UniProt P17947 1-270); conditions: protein: recombinant; tags: N-terminal GST; dsDNA, one strand shown
Procedure, shortened: as §1

SPIB = SPIB (Homo sapiens, UniProt Q01892 1-262); conditions: protein: recombinant; tags: N-terminal GST; dsDNA, one strand shown
Chain of SPIB (Q01892 whole entry): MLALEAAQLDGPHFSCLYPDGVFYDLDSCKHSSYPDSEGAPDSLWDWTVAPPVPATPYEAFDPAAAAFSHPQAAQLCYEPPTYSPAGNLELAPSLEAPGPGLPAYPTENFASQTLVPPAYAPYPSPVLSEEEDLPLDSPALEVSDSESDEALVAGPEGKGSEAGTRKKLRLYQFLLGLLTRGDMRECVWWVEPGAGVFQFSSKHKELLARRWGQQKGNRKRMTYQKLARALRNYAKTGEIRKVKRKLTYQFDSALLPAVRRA
Procedure, shortened: as §1

ELK3 = target: T6, ELK3 (Homo sapiens, UniProt P41970 1-407); conditions: protein: recombinant; tags: N-terminal GST; dsDNA, one strand shown
T6 sequence: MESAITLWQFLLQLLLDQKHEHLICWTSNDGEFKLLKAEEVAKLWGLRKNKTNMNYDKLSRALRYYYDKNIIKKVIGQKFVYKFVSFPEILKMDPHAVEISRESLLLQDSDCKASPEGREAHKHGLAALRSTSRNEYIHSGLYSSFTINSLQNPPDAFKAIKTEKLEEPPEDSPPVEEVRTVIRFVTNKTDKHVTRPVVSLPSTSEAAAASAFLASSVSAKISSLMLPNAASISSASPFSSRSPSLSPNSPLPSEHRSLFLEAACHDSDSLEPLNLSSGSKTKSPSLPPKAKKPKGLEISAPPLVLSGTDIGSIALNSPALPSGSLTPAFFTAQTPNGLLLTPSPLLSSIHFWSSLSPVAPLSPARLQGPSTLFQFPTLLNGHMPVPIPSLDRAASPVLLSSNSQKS
Procedure, shortened: as §1

FEV = target: T7, FEV (Homo sapiens, UniProt Q99581 1-238); conditions: protein: recombinant; tags: N-terminal GST; dsDNA, one strand shown
T7 sequence: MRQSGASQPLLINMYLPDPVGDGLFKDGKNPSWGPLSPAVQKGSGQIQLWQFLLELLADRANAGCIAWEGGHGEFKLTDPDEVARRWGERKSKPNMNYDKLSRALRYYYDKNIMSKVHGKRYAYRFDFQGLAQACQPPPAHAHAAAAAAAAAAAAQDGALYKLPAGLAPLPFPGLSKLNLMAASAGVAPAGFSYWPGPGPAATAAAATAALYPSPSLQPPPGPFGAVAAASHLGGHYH
Procedure, shortened: as §1

ETV5 = ETV5 (Homo sapiens, UniProt P41161 1-510); conditions: protein: recombinant; tags: N-terminal GST; dsDNA, one strand shown
Chain of ETV5 (P41161 whole entry): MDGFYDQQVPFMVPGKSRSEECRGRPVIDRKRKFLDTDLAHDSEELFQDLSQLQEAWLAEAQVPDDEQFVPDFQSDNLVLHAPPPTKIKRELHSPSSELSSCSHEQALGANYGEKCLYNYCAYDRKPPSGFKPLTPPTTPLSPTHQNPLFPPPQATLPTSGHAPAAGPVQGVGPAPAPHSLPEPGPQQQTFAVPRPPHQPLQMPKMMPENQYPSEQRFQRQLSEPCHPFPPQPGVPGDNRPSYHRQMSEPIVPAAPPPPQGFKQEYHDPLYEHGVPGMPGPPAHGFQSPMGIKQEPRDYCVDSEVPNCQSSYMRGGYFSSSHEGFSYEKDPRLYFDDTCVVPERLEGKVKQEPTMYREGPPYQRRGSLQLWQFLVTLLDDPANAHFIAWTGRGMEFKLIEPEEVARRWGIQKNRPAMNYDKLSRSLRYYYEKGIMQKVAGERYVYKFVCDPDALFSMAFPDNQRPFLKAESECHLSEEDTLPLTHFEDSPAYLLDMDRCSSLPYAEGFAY
Procedure, shortened: as §1

HSF1 = HSF1 (Homo sapiens, UniProt Q00613 1-529); conditions: protein: recombinant; tags: N-terminal GST; chain copies: 3; dsDNA, one strand shown
Chain of HSF1 (Q00613 whole entry): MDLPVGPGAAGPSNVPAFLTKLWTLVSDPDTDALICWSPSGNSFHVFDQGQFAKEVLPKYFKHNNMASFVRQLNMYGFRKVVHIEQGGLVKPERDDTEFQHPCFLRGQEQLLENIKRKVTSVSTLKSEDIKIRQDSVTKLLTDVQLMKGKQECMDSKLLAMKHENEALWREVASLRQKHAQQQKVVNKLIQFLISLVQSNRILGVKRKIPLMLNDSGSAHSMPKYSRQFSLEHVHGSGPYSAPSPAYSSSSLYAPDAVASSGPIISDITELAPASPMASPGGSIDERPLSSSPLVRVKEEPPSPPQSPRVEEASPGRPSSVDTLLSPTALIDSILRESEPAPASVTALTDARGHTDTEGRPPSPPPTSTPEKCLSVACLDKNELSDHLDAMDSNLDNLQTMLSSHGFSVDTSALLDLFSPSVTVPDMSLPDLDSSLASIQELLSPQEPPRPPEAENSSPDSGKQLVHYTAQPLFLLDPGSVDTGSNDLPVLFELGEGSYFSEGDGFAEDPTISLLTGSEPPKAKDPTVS
Procedure, shortened: as §1

SPIC = target: T8, SPIC (Homo sapiens, UniProt Q8N5J4 1-248); conditions: protein: recombinant; tags: N-terminal GST; dsDNA, one strand shown
T8 sequence: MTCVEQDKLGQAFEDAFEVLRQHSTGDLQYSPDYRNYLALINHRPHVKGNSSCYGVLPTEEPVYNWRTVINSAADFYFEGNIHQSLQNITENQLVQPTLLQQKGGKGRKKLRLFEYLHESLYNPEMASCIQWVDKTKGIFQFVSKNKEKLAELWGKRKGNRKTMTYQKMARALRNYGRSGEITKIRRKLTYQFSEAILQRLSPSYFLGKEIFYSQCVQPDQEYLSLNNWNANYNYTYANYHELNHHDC
Procedure, shortened: as §1

ELF4 = ELF4 (Homo sapiens, UniProt Q99607 1-663); conditions: protein: recombinant; tags: N-terminal GST; dsDNA, one strand shown
Chain of ELF4 (Q99607 whole entry): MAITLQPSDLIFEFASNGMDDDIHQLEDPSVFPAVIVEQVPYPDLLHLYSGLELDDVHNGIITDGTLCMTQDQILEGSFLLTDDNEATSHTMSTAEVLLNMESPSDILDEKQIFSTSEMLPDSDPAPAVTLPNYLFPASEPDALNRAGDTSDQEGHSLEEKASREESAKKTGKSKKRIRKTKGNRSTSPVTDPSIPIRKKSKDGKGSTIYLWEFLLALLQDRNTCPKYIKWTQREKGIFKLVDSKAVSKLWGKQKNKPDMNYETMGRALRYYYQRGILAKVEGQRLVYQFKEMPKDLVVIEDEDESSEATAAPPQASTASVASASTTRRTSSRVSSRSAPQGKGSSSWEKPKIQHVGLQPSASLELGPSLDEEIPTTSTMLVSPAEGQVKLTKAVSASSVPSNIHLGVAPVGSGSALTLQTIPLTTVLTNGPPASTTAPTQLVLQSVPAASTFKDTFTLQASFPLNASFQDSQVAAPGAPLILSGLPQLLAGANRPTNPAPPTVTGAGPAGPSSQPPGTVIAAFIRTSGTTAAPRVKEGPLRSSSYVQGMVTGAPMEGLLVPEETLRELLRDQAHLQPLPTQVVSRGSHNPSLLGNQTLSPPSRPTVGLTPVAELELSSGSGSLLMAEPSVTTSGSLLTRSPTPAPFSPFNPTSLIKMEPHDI
Procedure, shortened: as §1

ELK4 = target: T9, ELK4 (Homo sapiens, UniProt P28324-2 1-405); conditions: protein: recombinant; tags: N-terminal GST; dsDNA, one strand shown
T9 sequence: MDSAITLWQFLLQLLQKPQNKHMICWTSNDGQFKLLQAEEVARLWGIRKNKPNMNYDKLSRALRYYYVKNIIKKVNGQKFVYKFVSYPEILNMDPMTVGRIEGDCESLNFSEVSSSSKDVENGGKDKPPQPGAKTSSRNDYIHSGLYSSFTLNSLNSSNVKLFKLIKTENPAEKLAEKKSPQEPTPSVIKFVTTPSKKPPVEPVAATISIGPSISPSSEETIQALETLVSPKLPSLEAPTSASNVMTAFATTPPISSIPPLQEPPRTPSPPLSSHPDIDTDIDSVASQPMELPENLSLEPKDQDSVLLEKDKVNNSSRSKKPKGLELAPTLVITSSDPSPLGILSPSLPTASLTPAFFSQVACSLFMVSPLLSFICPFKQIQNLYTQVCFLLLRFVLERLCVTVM
Procedure, shortened: as §1

ETV2 = target: T10, ETV2 (Homo sapiens, UniProt O00321 1-342); conditions: protein: recombinant; tags: N-terminal GST; dsDNA, one strand shown
T10 sequence: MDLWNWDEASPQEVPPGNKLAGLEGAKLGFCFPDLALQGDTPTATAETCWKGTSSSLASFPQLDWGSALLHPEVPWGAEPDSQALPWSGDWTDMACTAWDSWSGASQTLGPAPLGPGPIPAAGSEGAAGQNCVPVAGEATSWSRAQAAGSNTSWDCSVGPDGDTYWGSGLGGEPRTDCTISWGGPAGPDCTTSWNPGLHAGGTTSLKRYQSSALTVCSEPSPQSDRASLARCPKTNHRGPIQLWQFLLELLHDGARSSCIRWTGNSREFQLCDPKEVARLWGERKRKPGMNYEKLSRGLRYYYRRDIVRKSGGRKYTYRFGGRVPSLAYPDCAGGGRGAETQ
Procedure, shortened: as §1

ELF3 = target: T11, ELF3 (Homo sapiens, UniProt P78545 1-371); conditions: protein: recombinant; tags: N-terminal GST; dsDNA, one strand shown
T11 sequence: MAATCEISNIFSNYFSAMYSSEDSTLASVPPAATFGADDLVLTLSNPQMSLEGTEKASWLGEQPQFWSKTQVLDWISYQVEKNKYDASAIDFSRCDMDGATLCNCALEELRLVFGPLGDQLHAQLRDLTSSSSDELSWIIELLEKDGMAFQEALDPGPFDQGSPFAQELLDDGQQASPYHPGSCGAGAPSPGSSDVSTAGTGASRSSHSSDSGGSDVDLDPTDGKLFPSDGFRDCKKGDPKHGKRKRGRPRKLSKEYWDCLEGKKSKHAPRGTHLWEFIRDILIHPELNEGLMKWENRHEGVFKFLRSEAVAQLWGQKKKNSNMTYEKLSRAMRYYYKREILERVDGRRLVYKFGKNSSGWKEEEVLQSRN
Procedure, shortened: as §1

ETV1 = ETV1 (Homo sapiens, UniProt P50549 1-477); conditions: protein: recombinant; tags: N-terminal GST; dsDNA, one strand shown
Chain of ETV1 (P50549 whole entry): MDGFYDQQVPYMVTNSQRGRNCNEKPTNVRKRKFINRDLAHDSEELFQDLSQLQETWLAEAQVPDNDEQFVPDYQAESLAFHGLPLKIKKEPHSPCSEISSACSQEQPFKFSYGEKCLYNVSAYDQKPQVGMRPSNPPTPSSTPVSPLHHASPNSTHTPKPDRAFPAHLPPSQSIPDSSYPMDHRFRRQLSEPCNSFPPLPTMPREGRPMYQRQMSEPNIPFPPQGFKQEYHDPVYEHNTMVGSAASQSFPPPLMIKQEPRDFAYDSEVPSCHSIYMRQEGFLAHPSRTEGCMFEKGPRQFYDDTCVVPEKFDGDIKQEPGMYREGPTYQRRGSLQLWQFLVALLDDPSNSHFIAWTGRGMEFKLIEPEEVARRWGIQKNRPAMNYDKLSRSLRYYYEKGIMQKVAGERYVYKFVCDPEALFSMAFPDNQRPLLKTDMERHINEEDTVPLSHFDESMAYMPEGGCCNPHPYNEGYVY
Procedure, shortened: as §1

In the case of TGTTCA, the binding signal (FLI1) is reported as 1.11 fold enrichment (6-mer frequency, TF over GST control), the binding signal (ELK1) is reported as 1.31 fold enrichment (6-mer frequency, TF over GST control) and the binding signal (GABPA) is reported as 1.21 fold enrichment (6-mer frequency, TF over GST control). For the same sequence, the binding signal (ERG) was 1.19 fold enrichment (6-mer frequency, TF over GST control), the binding signal (ELF1) was 1.18 fold enrichment (6-mer frequency, TF over GST control) and the binding signal (EHF) was 1.23 fold enrichment (6-mer frequency, TF over GST control). The binding signal (SPI1) was 1.3 fold enrichment (6-mer frequency, TF over GST control), the binding signal (SPIB) was 1.17 fold enrichment (6-mer frequency, TF over GST control) and the binding signal (ELK3) was 1.37 fold enrichment (6-mer frequency, TF over GST control). The binding signal (FEV) was 1.19 fold enrichment (6-mer frequency, TF over GST control), the binding signal (ETV5) was 1.18 fold enrichment (6-mer frequency, TF over GST control) and the binding signal (HSF1) was 1.09 fold enrichment (6-mer frequency, TF over GST control). The binding signal (SPIC) was 1.17 fold enrichment (6-mer frequency, TF over GST control), the binding signal (ELF4) was 1.21 fold enrichment (6-mer frequency, TF over GST control) and the binding signal (ELK4) was 1.28 fold enrichment (6-mer frequency, TF over GST control). The binding signal (ETV2) was 1.07 fold enrichment (6-mer frequency, TF over GST control), the binding signal (ELF3) was 1.22 fold enrichment (6-mer frequency, TF over GST control) and the binding signal (ETV1) was 1.21 fold enrichment (6-mer frequency, TF over GST control).
